37 compounds from the supplement of paper PMC12067926 can be followed below.

This assay deals with Flavobacterium 1 (Flavobacterium glaciei). Briefly: relative growth (AUC of 72 h growth curve relative to DMSO control, dAUC) (ratio); higher = more growth (less inhibition), active = hit call of the paper. The note with it: 20 µM. The method in brief:
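Growth was followed as A600, read hourly for 72 h on a plate reader after brief shaking. Isolates from Icelandic stream sediments and Silwood Park soil, and whole sediment communities, were first grown to carrying capacity in Luria–Bertani medium and then diluted 1:100 into 96-well plates with each chemical at 20 µM (1% DMSO). Relative growth (dAUC) is the spline-integrated area under the curve scaled to the mean of the DMSO controls, and the values are averages of three biological replicates.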
With `CNC(=O)CSP(=S)(OC)OC`, the relative growth is 1.06 (inactive).
For the compound `N#CCNC(=O)c1cnccc1C(F)(F)F`, the relative growth is 0.973 (inactive).
`COP(=O)(OC)OC=C(Cl)Cl`: the relative growth was 1.01 (inactive).
Consider `CCc1cc(C)cc(CC)c1-c1c(OC(=O)C(C)(C)C)n2n(c1=O)CCOCC2`, for which the relative growth was 1.02 (inactive).
In the case of `CCOc1ccc(C(C)(C)COCc2cccc(Oc3ccccc3)c2)cc1` it was 0.785 (inactive).
In the case of `COc1ncc(F)c2nc(S(=O)(=O)Nc3c(F)cccc3F)nn12` it was 1.03 (inactive); in that of `O=[N+]([O-])c1cc(C(F)(F)F)c(Cl)c([N+](=O)[O-])c1Nc1ncc(C(F)(F)F)cc1Cl`, 0.0154 (active); in that of `COP(=S)(OC)Oc1ccc(SC)c(C)c1`, 0.934 (inactive).
In the case of `CCCCCCCCCCCCNC(=N)N`, the relative growth was 0.00294 (active).
As for `CC(C)NC(=O)N1CC(=O)N(c2cc(Cl)cc(Cl)c2)C1=O`, the relative growth is 0.854 (inactive).
Take `CCCCOC(=O)[C@H](C)Oc1ccc(Oc2ccc(C#N)cc2F)cc1`: the relative growth was 1.13 (inactive).
For `CCc1cccc(C)c1N(C(=O)CCl)[C@@H](C)COC`, the relative growth is 0.984 (inactive).
With `CC(C1CC1)C(O)(Cn1cncn1)c1ccc(Cl)cc1` (configuration not stated), the relative growth was 0.999 (inactive).
Regarding `CC(COc1ccc(Oc2ccccc2)cc1)Oc1ccccn1` (configuration not stated), the relative growth was 0.975 (inactive).
The value for `CCNc1nc(Cl)nc(NC(C)C)n1` was 1.05 (inactive); that for `N#C/N=C1\SCCN1Cc1ccc(Cl)nc1` was 1.1 (inactive); that for `CCCC1COC(Cn2cncn2)(c2ccc(Cl)cc2Cl)O1` (configuration not stated) was 0.937 (inactive).
The value for `COc1cc(C)c(C(=O)c2c(OC)ccc(Br)c2C)c(OC)c1OC` was 0.992 (inactive); that for `C/C(=N\C#N)N(C)Cc1ccc(Cl)nc1` was 0.92 (inactive); that for `CCCCN(CCCC)SN(C)C(=O)Oc1cccc2c1OC(C)(C)C2` was 0.925 (inactive).
For the compound `N#Cc1c(Cl)c(Cl)c(Cl)c(C#N)c1Cl`, the relative growth was 0.681 (active).
Take `Cc1nc(N(C)C)nc(OC(=O)N(C)C)c1C`: the relative growth is 0.924 (inactive).
Take `CC(C)CC(C)c1sccc1NC(=O)c1cn(C)nc1C(F)(F)F` (configuration not stated): the relative growth is 1.02 (inactive).
`Fc1ccc(Oc2ccnc3cc(Cl)cc(Cl)c23)cc1`: the relative growth was 1.04 (inactive).
Take `CC1(C)C(C=C(Cl)Cl)C1C(=O)OCc1cccc(Oc2ccccc2)c1` (configuration not stated): the relative growth was 0.977 (inactive).
Regarding `Oc1ccccc1-c1ccccc1`, the relative growth is 0.75 (inactive).
For the compound `CCC(C)c1ccccc1OC(=O)NC` (configuration not stated), the relative growth was 1.11 (inactive).
As for `CN/C(=N\[N+](=O)[O-])NCc1cnc(Cl)s1`, the relative growth was 0.869 (inactive).
As to `O=C(O)c1nc(Cl)ccc1Cl`, the relative growth is 1.04 (inactive).
With `CC1(C)[C@H](/C=C(\Cl)C(F)(F)F)[C@@H]1C(=O)OC(C#N)c1cccc(Oc2ccccc2)c1` (some centres not stated), the relative growth is 0.836 (inactive).
As for `O=C(NC(=O)c1c(F)cccc1F)Nc1ccc(OC(F)(F)C(F)OC(F)(F)F)c(Cl)c1` (configuration not stated), the relative growth is 0.951 (inactive).
Take `O=C1C=C(N(Cc2ccc(Cl)nc2)CC(F)F)CO1`: the relative growth was 1.09 (inactive).
As to `O=C(O)COc1ccc(Cl)cc1Cl`, the relative growth was 0.966 (inactive).
On to `COc1ccc(C(=CC(=O)N2CCOCC2)c2ccc(Cl)cc2)cc1OC` (mixture of isomers), for which the relative growth was 1.07 (inactive).
In the case of `CCN(CC)c1nc(C)cc(OP(=S)(OC)OC)n1`, the relative growth is 1.05 (inactive).
In the case of `Oc1ccc(Cl)cc1Cc1cc(Cl)ccc1O`, the relative growth was 0.0108 (active).
With `N#CC(CCc1ccc(Cl)cc1)(Cn1cncn1)c1ccccc1` (configuration not stated), the relative growth is 0.846 (inactive).
